A number with no mark means an inactive call.
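Note: TDF is a line of transformed human dermal fibroblasts of mesenchymal origin.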

For this assay, the system named is TDF. Kind of assay: H1.0 immunofluorescence intensity relative to DMSO (% of DMSO); higher = stronger H1.0 induction, active = 120 or more. Conditions: concentration: 10 µM; 24 h. The procedure, abridged:
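H1.0 nuclear intensity or cell number is expressed as percent of the plate control, with the median of replicates taken. HCC1569 and TDF cells were treated with compounds at 10 µM for 24 h at 37 °C, in triplicate, then fixed and immunostained for H1.0 with DAPI as a nuclear stain. HCC1569 values were smoothed to correct for positional effects.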
Take `CC(=O)OC1(C(C)=O)CCC2C3C=C(Cl)C4=CC(=O)C5CC5C4(C)C3CCC21C` (centres undefined) [Cyproterone acetate]: the H1.0 immunofluorescence intensity is 92.2.
For `FC(F)(F)c1ccccc1-n1ccnc1` [1-[2-(Trifluoromethyl)phenyl]imidazole], the H1.0 immunofluorescence intensity is 96.5.
As for `Cc1cc(Nc2ncc3cc(-c4c(Cl)cccc4Cl)c(=O)n(C)c3n2)ccc1F`, the H1.0 immunofluorescence intensity was 201 (active).
As to `C=CCc1ccc(O)c(-c2cc(CC=C)ccc2O)c1` [Magnolol], the H1.0 immunofluorescence intensity is 91.7.
As to `CC(C)[N+](C)(CCOC(=O)C1c2ccccc2Oc2ccccc21)C(C)C.[Br-]` [Propantheline bromide], the H1.0 immunofluorescence intensity is 95.1.
As for `Cc1cccc(Nc2ccccc2C(=O)O)c1C` [Mefenamic acid], the figure is 104; as for `Cc1cc(C)c(S(=O)(=O)Nc2cccc(C(F)(F)F)c2)c(C)c1`, 105; as for `CC(=O)OC1C(C)OC(Oc2c(-c3ccc(O)cc3)oc3cc(O)cc(O)c3c2=O)C(O)C1OC(C)=O` (centres undefined) [RSK Inhibitor, SL0101], 102.
As for `CC(C[N+](C)(C)C)OC(N)=O` (stereo not drawn) [Carbamyl-beta-methylcholine], the figure is 89.1.
With `CC12CCc3occc3C1CCC13CC(CCC12)C(O)(CO)C3` (centres undefined) [Cafestol], the H1.0 immunofluorescence intensity was 103.
Consider `Cc1cc(C(C)(C)C)c(O)c(C)c1CC1=NCCN1.Cl` [Oxymetazoline.HCl], for which the H1.0 immunofluorescence intensity is 98.5.
For `Cl.Cl.Cl.Ic1ccc(N2CCN(Cc3c[nH]c4ncccc34)CC2)cc1` [L-750,667 trihydrochloride], the H1.0 immunofluorescence intensity is 103.
As to `COc1ccccc1N1CCN(CCCNc2cc(=O)n(C)c(=O)n2C)CC1.Cl` [Urapidil hydrochloride], the H1.0 immunofluorescence intensity is 92.7.
`N#Cc1cc2nc([O-])c([O-])nc2cc1[N+](=O)[O-].[Na+].[Na+]` [CNQX disodium]: the H1.0 immunofluorescence intensity is 94.1.
Take `O=P(O)(O)C(Cl)(Cl)P(=O)(O)O` [Clodronic acid]: the H1.0 immunofluorescence intensity was 88.3.
As for `CN1CCN2c3ccccc3Cc3ccccc3C2C1.Cl` (centres undefined) [Mianserin.HCl], the figure is 101; as for `CCCCCCCOc1cc2c(cc1/C(C)=C/c1ccc(C(=O)O)cc1)C(C)(C)CCS2(=O)=O`, 88.9.
`CN(C)C(=N)N=C(N)N` [Metformin]: the H1.0 immunofluorescence intensity was 95.9.
As for `O=c1c(O)c(-c2ccccc2O)oc2cc(O)cc(O)c12` [Datiscetin], the figure is 92.1; as for `Cn1cnc2c(NC3CCCC3)ncnc21` [N6-Cyclopentyl-9-methyladenine], 97.3.
As for `O=C1Nc2ccc(Cl)cc2C(C#CC2CC2)(C(F)(F)F)O1` (centres undefined) [Efavirenz], the figure is 97.6; as for `COC1C(OC(=O)C=CC=CC=CC=CC(=O)O)CCC2(CO2)C1C1(C)OC1CC=C(C)C` (centres undefined) [Fumagillin], 98.9.
For `CC1=NS(=O)(=O)c2cc(Cl)ccc2N1` [Diazoxide], the H1.0 immunofluorescence intensity was 101.
Turning to `CCCCCCCCCCCCCCCCOCC(COP(=O)([O-])OCC[N+](C)(C)C)OC(=O)NC` (centres undefined), the H1.0 immunofluorescence intensity is 95.7.
Consider `O=C1NC(c2cccc([N+](=O)[O-])c2)=CCN1c1ccccc1O`, for which the H1.0 immunofluorescence intensity was 95.6.
On to `CN(C)CCCOC1C(C(O)CO)OC2OC(C)(C)OC21.Cl` (centres undefined) [Amiprilose hydrochloride], for which the H1.0 immunofluorescence intensity was 82.4.
In the case of `Cl.Cl.c1ccc2c3c([nH]c2c1)C1C2CCC(C4CCCNC42)N1CC3` (centres undefined), the H1.0 immunofluorescence intensity is 97.2.
As for `CCCCCCCCC=CCCCCCCCCCCCCC(=O)O` [14(E)-Tricosenoic acid], the H1.0 immunofluorescence intensity is 93.3.
With `Cc1cnc(-c2cc(N3CCN(C(=O)CCS(C)(=O)=O)CC3)ncc2Cl)c(C)c1.Cl`, the H1.0 immunofluorescence intensity is 83.9.

The values are drawn from the supplement of paper PMC7156485.
